# Shown is part of a subset that was picked to be rich in hits.
# PKM2 inhibitor – blocks activity of human pyruvate kinase M2; P14618; purified PKM2, ATP generation, Kinase-Glo luminescence; Potency, µM (series often up to 57.5 µM), for the others: at the top dose activity change, negative = inhibition, actives largely listed as inhibitors; actives 0.058% (n = 260,000); AID 1634; also: potency is read from the fitted curve at half-maximal effect; nearly all actives have a fitted effect of over 60% in size
# Target sequence (P14618 whole entry, looked up): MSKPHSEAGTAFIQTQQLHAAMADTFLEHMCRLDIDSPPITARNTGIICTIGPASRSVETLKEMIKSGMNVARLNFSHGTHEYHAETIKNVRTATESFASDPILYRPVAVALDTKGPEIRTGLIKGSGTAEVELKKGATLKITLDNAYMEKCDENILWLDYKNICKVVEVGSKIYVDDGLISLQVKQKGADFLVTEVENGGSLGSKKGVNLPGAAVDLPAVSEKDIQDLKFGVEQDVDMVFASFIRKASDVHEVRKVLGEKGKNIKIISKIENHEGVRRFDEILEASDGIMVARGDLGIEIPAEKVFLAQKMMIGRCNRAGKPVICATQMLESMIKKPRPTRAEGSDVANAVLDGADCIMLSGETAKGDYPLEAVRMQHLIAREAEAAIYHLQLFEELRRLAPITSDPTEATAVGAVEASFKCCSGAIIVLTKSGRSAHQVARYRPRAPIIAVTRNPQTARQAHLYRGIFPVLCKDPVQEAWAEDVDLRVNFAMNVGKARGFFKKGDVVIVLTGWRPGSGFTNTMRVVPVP
#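 Enzyme run at intermediate activity with final 0.1 mM ADP, 0.5 mM PEP (50 mM imidazole pH7.2, 50 mM KCl, 7 mM MgCl2), incubated 1 h at r.t. ATP formed read by Kinase-Glo luminescence, normalized to no-enzyme (full inhibition) and uninhibited wells.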
# PKM2 inh dose – PKM2 (human) inhibition, concentration-response confirmation; shares compounds with PKM2 inhibitor; purified hPK-M2, Kinase-Glo ATP luminescence, 1 h; Potency, µM (doses to about 57.5 µM), for inactives: top-dose activity change, negative = inhibition, usual class: inhibitors; actives 50% (n = 55); AID 2263
# PKM2 FLuc cs – firefly luciferase inhibition counter-screen. Potency, µM (series often up to 57.5 µM), for inactives: top-dose activity, negative = inhibition, usual class: inhibitors. AID 2265. actives 30% (n = 55). Kinase-Glo firefly luciferase, luminescence, 8 min. shares compounds with PKM2 inhibitor
# PKM2 LDH couple – blocks human pyruvate kinase M2 in LDH-coupled assay. shares compounds with PKM2 inhibitor. purified hPK-M2, LDH-coupled NADH fluorescence kinetic. Potency, µM (doses to about 57.5 µM), without a hit: top-dose activity change, negative = inhibition, most hits filed as inhibitors. 55 tested, under 10 active
# An asterisk follows results filed as active; ? = inconclusive; / = no result shown; [ ] = dose if it differs, or a comment. Calls follow the shape of the dose curve; as a rule, active = well fitted curve in the direction sought with a large enough effect; inconclusive = small, poorly fitted or top-dose-only effect, or another doubt; inactive = no such curve, though single readings can be large; an effect the other way counts as inactive or inconclusive.
SMILES,PKM2 inhibitor,others
COc1cc(/C=N/NC(=O)C2c3ccccc3Oc3ccccc32)ccc1O,65.8%,
COCC(C)n1c(SCC(=O)N(C)C2CCS(=O)(=O)C2)nc2ccccc2c1=O (stereo not drawn),30.4%,
CCCCc1ccc(/C=C2\C(=O)c3ccccc3C(O)=C2C(=O)OCC)cc1,45.1%,
CC(NC(=O)/C=C/c1ccco1)c1nc2ccccc2n1Cc1cccc(Cl)c1 (stereo not drawn),40.4%,
CC(=O)c1ccc(S(=O)(=O)Nc2ccc(-c3cn4c(n3)SCC4)cc2)cc1,42.8%,
O=c1c2ccccc2sn1-c1cc(S(=O)(=O)N2CCOCC2)ccc1N1CCCC1,3.55µM*,PKM2 inh dose=6.51µM*;PKM2 FLuc cs=1.3%;PKM2 LDH couple=?
Cc1cc(C)c(NC(=O)NC(=O)c2cccc(F)c2)c(C)n1,30.6%,
O=C(NCc1nnc2c(C(F)(F)F)cc(Cl)cn12)c1cccs1,98.9%,
Clc1cc2c(c(CSc3nc4ccccc4n4cccc34)c1)OCOC2,30.1%,
CCOC(=O)c1c(N2C(=O)CC(Sc3ccccc3C(=O)O)C2=O)sc2c1CCCC2 (stereo not drawn),60.6%,
CC(C)(C)NC(=S)N/N=C\c1ccc(-c2ccc([N+](=O)[O-])cc2)o1,43.2%,
CC(C)CC(=O)Nc1nnc(S(=O)(=O)N2c3ccccc3CC2C)s1 (stereo not drawn),3.6%,
CSc1sc(C(=O)NN)c2c1C1(CCC2)SCCS1,35.5%,
COc1cccc(NC(=O)CSc2nnc3cc(C)nc(N)n23)c1,134.8%,
CC(=O)Oc1ccc(NC(=O)Cc2ccccc2)c(C(=O)O)c1,-0.6%,
COc1ccc(S(=O)(=O)N2CCN=C2SCc2cccnc2)cc1,56.1%,
CC(=O)N1N=C(c2ccc(C)cc2)CC1c1ccc2c(c1)OCO2 (stereo not drawn),50.4%,
O=C(CCCc1cccs1)N1CCN(S(=O)(=O)c2ccccc2Br)CC1,81.7%,
COc1ccc(-c2ccc(Nc3ccc(C(=O)N4CCOCC4)cc3)nn2)cc1OC,4.7%,
Cc1nc(-c2ccc(Cl)cc2)sc1C1(C)CC(c2ccc(F)cc2)=NO1 (stereo not drawn),-1.6%,
Cc1ccc(NS(=O)(=O)c2c(C)nc3sccn3c2=O)cc1C,81.3%,
Cc1cc(-c2nn(-c3ccccc3F)cc2CNCCc2cnc[nH]2)c(C)s1,50.2%,
CC1(C)CC(=O)C2=C(C1)O[C@@]1(c3ccsc3)Cc3cc(C#N)ccc3C2O1,40.2%[11.5 µM],
O=C(NC(=O)c1ccccc1)Nc1ccccn1,5.01µM*,PKM2 inh dose=11.6µM*;PKM2 FLuc cs=5.17µM*;PKM2 LDH couple=-2.1%
CC(=O)C(C(C)=O)c1c(Cl)c(O)c(O)c2c(C(=O)c3ccccc3)coc12,27.0%,
SMILES,PKM2 inhibitor,others
O=Cc1s/c(=N\S(=O)(=O)c2ccccc2)n(CCCCl)c1Cl,35.0%,
Cc1ccc(C(=O)N2CCN(C(=O)c3ccc(C)cc3)C2)cc1,70.4%,
CCOc1ccc(OCC(=O)Nc2nccs2)cc1,10µM*,PKM2 inh dose=10.3µM*;PKM2 FLuc cs=?;PKM2 LDH couple=-1.6%
CCOC(=O)c1c(-c2ccccc2)csc1NC(=O)CSc1nnc(C)s1,59.6%,
O=C(Nc1ccccc1)C1=C(O)CC(c2ccc(Cl)cc2)N2CCN=C12 (stereo not drawn),71.3%,
O=C(O)C1Nc2c(O)cc(Cl)c([N+](=O)[O-])c2C2C=CCC12 (stereo not drawn),21.8%,
COc1cc([N+](=O)[O-])ccc1NC(=O)COC(=O)c1ccc(NC(N)=O)cc1,37.4%,
O=C1C=CC(=O)N1CCCCCCN1C(=O)C=CC1=O,10µM*,PKM2 inh dose=6.51µM*;PKM2 FLuc cs=-0.8%;PKM2 LDH couple=-28.5%
Cc1ccc(NC(=O)C2C3CCCC2C3c2ccccc2)cc1 (stereo not drawn),31.3%,
COCC(=O)OCC(=O)Nc1ccc(Cl)cc1[N+](=O)[O-],76.4%,
Cc1cc2ncc(S(=O)(=O)c3ccccc3)c(N)n2n1,37.1%,
O=C(Nc1nc2ccccc2[nH]1)c1ccccc1F,8.91µM*,PKM2 inh dose=5.17µM*;PKM2 FLuc cs=4.11µM*;PKM2 LDH couple=-7.5%
Cc1occc1C(=O)N/N=C/c1ccc2c(c1)OCO2,5.62µM*,PKM2 inh dose=13µM*;PKM2 FLuc cs=2.59µM*;PKM2 LDH couple=-0.4%
O=[N+]([O-])c1ccc(NCCCNS(=O)(=O)c2ccccc2)c(Cl)c1,86.2%,
CC1=NN(c2nc3ccccc3[nH]2)C(=O)/C1=C/N(C)C,6.31µM*,PKM2 inh dose=2.31µM*;PKM2 FLuc cs=6.51µM*;PKM2 LDH couple=-6.4%
N#C/C(=C\Nc1ccc(Cl)cc1)S(=O)(=O)c1ccccn1,52.6%,
COc1ccc(-c2cc(=O)[nH][nH]2)cc1,50.5%,
COc1ccc(C(=O)NCc2oc(-c3ccccc3)cc2C(=O)O)cc1,39.3%,
Cc1ccc(Nc2c(-c3ccc(C)o3)nc3ncccn23)cc1,56.8%,
COc1ccc(-c2nc3ccccn3c2Nc2ccccc2C)cc1,/,PKM2 inh dose=?;PKM2 FLuc cs=-0.3%;PKM2 LDH couple=-27.6%
COc1cccc(/C=N/Nc2ncnc3c2[nH]c2ccc(C)cc23)c1OC,57.0%,
Cc1ccc(C)c(S(=O)(=O)N2CCN(C(=O)CSc3ccccc3F)CC2)c1,36.1%,
COc1cc(/C=N\Nc2nc(-c3ccc(C)cc3)c(NC(C)=O)s2)ccc1O,72.1%,
Cc1c(F)cccc1NS(=O)(=O)c1ccc2c(c1)c(=O)n(C)c(=O)n2C,88.4%,
Cc1ccc2nc(-c3ccncc3)c(Nc3ccccc3)n2c1,/,PKM2 inh dose=15.9%;PKM2 FLuc cs=-2.2%;PKM2 LDH couple=-0.7%
SMILES,PKM2 inhibitor,others
O=C(N/N=C/c1ccc(F)cc1)c1cc(-c2ccco2)nc2ccccc12,73.8%,
CCCn1c(N)c(C(=O)CSc2nc(C)cs2)c(=O)n(C)c1=O,110.1%,
CCc1ccc(NC(=O)CSc2nnc(C)c(=O)n2N)cc1,30.7%,
COc1cc([N+](=O)[O-])ccc1NC(=O)CSc1nccn1C,91.4%,
COc1ccc(-c2nc(-c3ccccn3)no2)cc1,3.55µM*,PKM2 inh dose=5.8µM*;PKM2 FLuc cs=3.26µM*;PKM2 LDH couple=-11.7%
O=C1c2ccccc2C(=O)N1Cc1ccc2c(c1)OCO2,43.6%,
CCOC(=O)c1c(C)[nH]c(-c2csc(N)n2)c1C,5.9%,
Cc1ccc2[nH]c(O)c(N=NC(=O)CCc3ccccc3)c2c1Br,-6.1%,
CC1=NNC(=O)/C1=C\c1cn(-c2ccccc2)nc1-c1ccccc1,30.5%,
CS(=O)(=O)c1sc(C#N)c2c1C(=O)CC(c1ccccc1)C2 (stereo not drawn),35.2%,
Cc1ccn2c(NC3CCCCC3)c(-c3ccc(C)o3)nc2c1,/,PKM2 inh dose=16.2%;PKM2 FLuc cs=5.0%;PKM2 LDH couple=-9.4%
Cc1ccc(Nc2c(-c3ccc(C)o3)nc3ccccn23)cc1,/,PKM2 inh dose=10.2%;PKM2 FLuc cs=-0.2%;PKM2 LDH couple=4.61µM*
Cc1ccc(-c2nn(C)c(=O)c3ccccc23)cc1CNC(=O)c1ccco1,2.4%,
Cc1ccnc(NC(=O)c2ccc3c(c2)OCO3)c1,12.6µM*,PKM2 inh dose=16.3µM*;PKM2 FLuc cs=13µM*;PKM2 LDH couple=-10.4%
O=C(Nc1cc([N+](=O)[O-])ccc1N1CCCC1)c1ccco1,48.6%,
CCN(CC)c1ccc(/C=N/NC(=O)c2ccoc2C)cc1,28.2µM*,
CC(C)c1cccc(OCC(=O)Nc2ccc(S(=O)(=O)Nc3ccccn3)cc2)c1,31.5%,
CC(C)(C)C(=O)/C(=C\c1ccc([N+](=O)[O-])cc1)n1cncn1,49.4%,
COCCn1c(-c2ccccc2)cnc1SCC(=O)Nc1cccc2ccccc12,-8.5%,
O=C(O)CCn1cc(C2CC(c3ccccc3)=NN2c2ccccc2)c(-c2ccccc2)n1 (stereo not drawn),35.4%,
CCOC(=O)CSc1nc2c(sc3ccc([N+](=O)[O-])cc32)c(=O)n1Cc1ccco1,38.6%,

# Screens as filed in PubChem BioAssay.
